Records with an inconclusive call do not appear. Unmarked numbers belong to inactive results. Active and inactive are the calls of the source. Calls follow the shape of the dose curve; as a rule, active = well fitted inhibition curve with a large enough effect; inconclusive = small, poorly fitted or top-dose-only effect; inactive = flat fitted curve, though single readings scatter.
Tested on: HaCat
Experiment: Cytotoxic Profiling of Annotated Libraries Using Quantitative High-Throughput Screening (AID 1296008); also: nearly all actives have a fitted effect of over 60% in size
Settings: Five cell lines viability, CellTiter-Glo ATP luminescence, 48-72 h; max response: hits give low values
Summary of the method: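 Cytotoxicity was measured as CellTiter-Glo ATP luminescence, read after 10 min at room temperature. Compound treatment of the cells lasted 48 or 72 hr at 37 degrees Celsius in a qHTS format.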
% is scaled to controls: 0 for no effect and ±100 for the full control effect; potency is read from the fitted curve at half-maximal effect.

**Q.** For `O=C(NCc1cccc(O)c1)c1cc2cc(F)ccc2[nH]1`, which max response is on record?
**A.** -7.37%

**Q.** `CC(=O)O[C@@H]1[C@@H](OC(=O)/C=C/c2ccccc2)[C@@H](OC(C)=O)[C@H](O[C@H]2[C@@H]3C=CO[C@@H](O[C@@H]4O[C@H](CO)[C@@H](O)[C@H](O)[C@H]4O)[C@@H]3[C@@]3(CO)O[C@@H]23)O[C@H]1C` was tested. Which max response did it give?
**A.** -11.2%

**Q.** Which max response does the source give for `C[C@H](O)[C@H](O)/C=C/c1cccc(O)c1CO` here?
**A.** -3.13%

**Q.** Which Potency does the source give for `O=C(NCc1ccc(S(=O)(=O)c2cc(F)cc(F)c2)cc1)c1ccc2nccn2c1` here?
**A.** 32.6 nM (active)

**Q.** Which max response does the source give for `Cc1ccccc1CN1C2=NCCN2C(=O)C2=C1CCN(Cc1ccccc1)C2` here?
**A.** -42.7%

**Q.** How did the max response turn out when `CC(=O)CCC1=C(C)C(O[C@@H]2O[C@H](CO)[C@@H](O)[C@H](O)[C@H]2O)C(O)CC1(C)C` (some centres not stated) was run?
**A.** 1.46%

**Q.** Which max response does the source give for `Cc1cc(C)c2c(N)c(C(=O)NCc3ccc(Cl)cc3)sc2n1` here?
**A.** -6.45%

**Q.** How did the Potency turn out when `Cc1cc(C)cc(C(=O)NOCCCCCC(=O)NO)c1` was run?
**A.** 1840 nM (active)

**Q.** `CC(C)CC(=O)O[C@@H]1OC=C(CO[C@@H]2O[C@H](CO)[C@@H](O)[C@H](O)[C@H]2O)[C@H]2[C@@H]3O[C@H]3[C@@](O)(CO)[C@@H]12` was tested. Which max response did it give?
**A.** 1.46%

**Q.** How did the max response turn out when `CC(CO)C1CCC2(C)CC3C(CO)CC(O)C3C(C)(O)C/C=C/12` (configuration not stated) was run?
**A.** -5.8%

**Q.** `COC(=O)C1=C2Nc3ccccc3C23CCN2CCCC(C(C)O)(C1)C23` (configuration not stated) was tested. Which max response did it give?
**A.** -21.7%

**Q.** How did the max response turn out when `C/C=C1\[C@H](O[C@@H]2O[C@H](CO)[C@@H](O)[C@H](O)[C@H]2O)OC=C(C(=O)OC)[C@H]1CC(=O)OC[C@H]1O[C@@H](OCCc2ccc(O)cc2)[C@H](O)[C@@H](O)[C@@H]1O` was run?
**A.** -4.08%
